Experimental data as given in the supplement of paper PMC11417369.
Whole data set: some 25,000 sequences, median “ln(normalized median fluorescence intensity)” near 9.7, cut for the highest 2% near 11. The full list was thinned out, with the highest values kept by preference.

system: PfAP2-HC AP2 domain (GST-tagged); assay: gcPBM binding intensity (ln(normalized median fluorescence intensity)); higher = stronger DNA binding
Procedure, shortened: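 Plasmodium falciparum DNA-binding domains carrying a GST tag were expressed in E. coli and applied for 1 h, at about 25 μg on average, to an Agilent 4 × 180k array. The array held primer-extended double-stranded 36-bp intergenic genomic probes together with negative controls, and binding took place in 1× PBS with 1% milk, 0.2 mg/ml BSA, 0.5% salmon testes DNA and 0.03% Triton X-100. An Alexa488 anti-GST antibody detected bound protein, and the array was scanned at 488 nm. Binding intensity is taken as the highest Masliner-normalised natural-log median intensity across replicate spots of either probe orientation.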

Row | Sequence | gcPBM binding intensity (ln)
1 | AGAAAGAAAGAATACACACACACATATATAAATATC [CACACA_site7716] | 10.4
2 | GATACAAAATGGGGAACACACACATATATATATATA [CACACA_site9278] | 10.8
3 | AAAAAAAAAAAAAACACACACATATAAATATAAATA [CACACA_site6972] | 10.4
4 | TCAAAGCACACATACACACACATATAGATTTATATA [CACACA_site6272] | 10.2
5 | GATATGTACTAATACACACACATATATATATATATA [CACACA_site1022] | 10.2
6 | AAAAATTAAATAAATTTACACACTAATAATTACATA [CACACA_site8260] | 9.63
7 | AATATAAATTTATATTGTACATATTTTATTATATGT [XGTACX_site905] | 9.67
8 | CGCACCCACAGACACACACACACATATATATATATA [CACACA_site2202] | 11.4
9 | CATATATTTTGAAACACACACATATATAATATACAT [CACACA_site1158] | 10.4
10 | TTTCACATATATATGGTGCATATTTTATGTGTAAAT [GTGCAC_site9937] | 9.7
11 | AAATATTTATAGGTTTGTACTTATAAATAAAAAAAA [XGTACX_site7360] | 9.5
12 | AAAAAAAAAAAATACACACAAACACAAATTAAATAA [CACACA_site3809] | 10.3
13 | TCAACAAATAAACTTTGTACATATATACAAAATATA [XGTACX_site4447] | 9.53
14 | AAAAAAGAAAAAAGGACACACATAAATATACACCCG [CACACA_site5590] | 10.2
15 | CACAGACACGGACACACACACACACCCAGACACATA [CACACA_site4357] | 11.6
16 | ATTATTATACACAAATGTACATGTGAATTTTTTTTC [XGTACX_site6982] | 9.63
17 | AAATAAATTAAAATAAATTAAATTAAATTAGCATTA [GTGCAC_negctrl_site531] | 9.52
18 | AAGAAAATAAAAAATAAGCATAATATGATATGATAT [TGCATGCA_negctrl_site196] | 10.1
19 | TTTTTTTTTTGATGTTGTACATATATACTATATAAT [XGTACX_site1332] | 9.65
20 | ATATATATTATGTGTGTGCACTTTTGTTATTATTAT | 10.2
21 | ATTTGGCATGGACACACACACACACCGACAGACATA [CACACA_site4491] | 11.4
22 | TGATAATAAGCATACACACACACACTAAAAAAAAAA [CACACA_site6478] | 10.9

Row | Sequence | gcPBM binding intensity (ln)
23 | TTATACTAAATGAACACACACACATCTATATTTATA [CACACA_site6199] | 10.3
24 | AGAGAGAAAGCTATAACATGCAACAATTTTTAGAAA [TGCATGCA_site95] | 9.63
25 | ATATAATATACTTATTGTACTTATTTAAAATACTAA [XGTACX_site4266] | 9.58
26 | TAGGAAAAGAAAAGCACACACATAAATAGATATATA [CACACA_site6382] | 10.3
27 | AAAAATCAATTAGAAGAACACACGTAAATTTTTTTT [CACACA_site2396] | 9.76
28 | AATATATAAATATATACACACAAAAACATATATATA [CACACA_site1318] | 9.99
29 | TACACGTTCTACATTTGTACTTAATTTATACATAAG [XGTACX_site1579] | 9.79
30 | ATAAATAAAGGACACACACACACACTAATAAAAAAA [CACACA_site8840] | 11.4
31 | ATAAAATGCGCAAACACACACAAAAAAAAGATATAT [CACACA_site6875] | 10.2
32 | AGAAGCATACATCAAGCACACACACCCACACCCACA [CACACA_site8014] | 11.4
33 | TGCATATACGCAAGCACACATATATATATATATATA [CACACA_site1069] | 9.6
34 | CAGGCGTGAAATATACGTACACACATTATTTATATT [XGTACX_site5337] | 9.94
35 | CCCACAGACGGACACACACACACATATATATATATA [CACACA_site4352] | 11.1
36 | AATATTATATTTTATTGTACTAATAAAAATATATGC [XGTACX_site5435] | 9.43
37 | GATATGTTTTCCTAGGTTCATGATGATAGGTAGTTT [XGTACX_negctrl_site217] | 9.83
38 | TTCTATATATAATATTGTACTTAATTATTTTATTTT [XGTACX_site2701] | 9.83
39 | AATATATGTATATCCACACACATATATATATATATA [CACACA_site1633] | 9.96
40 | TATATATATAGACACACACACACATATATATATATA [CACACA_site9366] | 10.7
41 | AATGGAAAAATAGGCACACACACATATATACATATA [CACACA_site1298] | 10.6
42 | GCATCTCATTTGTGATGTACTATATTATCCGTTTTT [XGTACX_site7576] | 9.71
43 | TATATTAATAGACACACACACATATTTATATTTATA [CACACA_site6859] | 11.1
44 | AAGAAAAAATGATGAATAGAGATCAAATCTATATAT [TGCATGCA_negctrl_site29] | 9.65
